# Bioassay records as filed in PubChem BioAssay.
# gsp ag: activates gsp, the McCune-Albright syndrome mutation; gsp mutant cells, cAMP HTRF, 30 min; Potency, µM (highest dose often 76.9 µM), for inactives: at the highest dose activation (cAMP increase), usual class: activators; hit rate 0.13% among 340,000; AID 624287; active = well fitted activation curve with a large enough effect; inconclusive = small, poorly fitted or top-dose-only effect, or another doubt; inactive = no such curve, though single readings can be large or run the other way; cell line not stated here;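 note: phosphodiesterase inhibitor Ro 20-1724 added with compounds to block cAMP breakdown; potency is the fitted concentration of half-maximal effect; nearly all actives have a fitted effect of over 60% in size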
#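 Cells stably selected in G418 were plated at 2000/well, grown 16-24 hr, then given compounds in DMSO with the PDE inhibitor […] (300 uM solution added) for 30 min at 37C; cAMP was read by HTRF.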
# RXFP1 antagonist: RXFP1 (human) relaxin receptor antagonism; Q9HBX9; HEK293-RXFP1, relaxin-stimulated cAMP HTRF, 30 min; active compounds read low; activity change, negative = inhibition, % at 57.5 µM; hit rate 0.59% among 350,000; AID 1259400;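 active = activity change of -60% or lower, but not beyond a set lower limit; inconclusive = change between -60% and -40%, or beyond the set limit; inactive = change above -40%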; note: % is set by controls: 0 for no effect and ±100 for the full control effect
# Target sequence (Q9HBX9 whole entry, looked up): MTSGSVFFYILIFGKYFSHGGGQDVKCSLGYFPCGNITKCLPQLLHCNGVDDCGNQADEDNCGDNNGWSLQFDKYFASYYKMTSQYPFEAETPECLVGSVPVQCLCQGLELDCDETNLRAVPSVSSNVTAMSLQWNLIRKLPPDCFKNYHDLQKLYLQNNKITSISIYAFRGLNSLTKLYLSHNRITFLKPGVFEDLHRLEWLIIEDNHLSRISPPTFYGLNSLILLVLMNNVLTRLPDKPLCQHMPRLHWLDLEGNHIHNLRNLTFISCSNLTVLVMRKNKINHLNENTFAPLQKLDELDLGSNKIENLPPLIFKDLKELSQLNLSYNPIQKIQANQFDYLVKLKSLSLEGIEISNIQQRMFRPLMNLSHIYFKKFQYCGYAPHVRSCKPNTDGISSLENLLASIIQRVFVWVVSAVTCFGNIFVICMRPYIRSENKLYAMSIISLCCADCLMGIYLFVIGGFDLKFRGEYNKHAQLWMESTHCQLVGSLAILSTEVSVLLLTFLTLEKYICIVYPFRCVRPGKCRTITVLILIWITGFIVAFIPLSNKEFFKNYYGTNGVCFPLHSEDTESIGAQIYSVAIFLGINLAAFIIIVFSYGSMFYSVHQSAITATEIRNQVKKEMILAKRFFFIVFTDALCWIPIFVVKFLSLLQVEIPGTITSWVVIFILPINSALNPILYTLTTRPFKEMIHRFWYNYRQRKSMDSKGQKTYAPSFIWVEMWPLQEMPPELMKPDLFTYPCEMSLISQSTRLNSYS
# RXFP1 agonist: activates the human relaxin receptor RXFP1; hit rate 0.3% among 370,000; Potency, µM (highest dose often 57.5 µM), without a hit: at the highest dose activation, most hits filed as activators; Q9HBX9; HEK293T-RXFP1 cAMP TR-FRET, 30 min; response scale: percent of porcine relaxin response, buffer zero; active = well fitted activation curve with a large enough effect; inconclusive = small, poorly fitted or top-dose-only effect; note: potency is the fitted concentration of half-maximal effect; % is set by controls: 0 for no effect and ±100 for the full control effect; nearly all actives have a fitted effect of over 60% in size
#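 cAMP rise read by TR-FRET after 30 min, 37C compound exposure (up to 58 uM) in RXFP1-transfected HEK293 cells with Ro 20174 present. EC50 from Hill-equation fits, with 29 nM porcine relaxin as 100% and buffer as basal.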
# gsp antagonist: antagonizes gsp, the McCune-Albright syndrome mutation. hit rate 0.4% among 340,000. Potency, µM (doses to about 76.9 µM), inactives show top-dose activity change, negative = inhibition, most hits filed as inhibitors. gsp-mutant cells, cAMP HTRF, 30 min; calls by dose curve; cell line not stated here;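 note: intracellular cAMP measured with PDE inhibitor Ro 20-1724 present during compound exposure; potency is the fitted concentration of half-maximal effect; % is set by controls: 0 for no effect and ±100 for the full control effect; nearly all actives have a fitted effect of over 65% in size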
#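 Measurement of cellular cAMP by homogeneous time-resolved fluorescence following a 30 min compound exposure at 37C. The PDE inhibitor […] was present throughout; the assay buffer was DPBS with 0.05% BSA and 0.005% Tween 20.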
# The depositor's hits bear a star; ? = inconclusive; · = not tested or not shown; [ ] = remark or other dose. Hits are enriched below; roughly 0.9% of the tested compounds scored in any of these assays.
SMILES,gsp ag,RXFP1 antagonist,RXFP1 agonist,gsp antagonist
C=C1C(=O)c2sccc2C(c2ccc(OC)c(OC)c2)C1COC(C)=O (stereo unspecified),-65.9%,-103.5*,·,4.2%
CO/N=C(\C(=O)N[C@@H]1C(=O)N2C(C(=O)OCOC(=O)C(C)(C)C)=C(C)CS[C@H]12)c1csc(N)n1,·,-35.6,·,·
N#CC(c1ccccc1)C(CC(=NO)c1ccccc1)c1ccccc1 (stereo unspecified),-0.6%,-90.8*,·,·
Cc1c(Cl)cccc1-c1ccc(C(=O)Nc2ccc(F)cc2)o1,·,·,-0.4%,·
Cc1oc2ccc(O)c(CN3CCN(Cc4ccccc4)CC3)c2c1C(=O)Nc1ccccc1,·,-7.2,-2.9%,·
O=C(NN1CCCC1)NS(=O)(=O)c1ccc(Cl)cc1,·,10.0,·,·
CCOC(=O)c1sc(=S)[nH]c1C,?,-8.4,·,8.3%
O=C(Nc1cccc([N+](=O)[O-])c1)c1cc2ccccc2cc1O,-24.0%,-69.5*,1.8%,14.1µM*
CCCc1ccc(OCC(=O)N2CCN(C(=O)COc3ccc(CCC)cc3OC)CC2)c(OC)c1,·,-8.8,·,·
CCC(=O)Nc1cccc(NC(=O)CSc2nc3c(c(=O)n(C)c(=O)n3C)n2C)c1,26.2%[15.4 µM],14.6,?,4.3%
Cc1ccc(C)c(Cn2nnc(C(=O)NCc3ccc(Cl)cc3Cl)c2N)c1,·,-2.5,-1.1%,·
S=c1[nH]nc(-c2ccccc2)c2ccccc12,?,-84.2*,9.7%,1.9%
COc1ccc2cc(CNCCOCCOCCNCc3ccc4cc(OC)ccc4c3)ccc2c1,3.1%,-88.7*,·,19.0%
Cn1cnnc1Sc1nc2c(c(=O)n(C)c(=O)n2C)n1C,22.4µM*,3.6,·,10.0%
Cc1ccc(-c2nc3ccc([N+](=O)[O-])cc3[nH]2)cc1,17.7%,-17.4,-1.8%,?
CN(C)C(=S)Nc1cccc(-c2n[nH]c(=S)o2)c1,6.7%[15.4 µM],-3.6,20.1%,-0.1%
Cc1ccc2c(=O)cc(C(=O)Nc3ccc(S(=O)(=O)Nc4onc(C)c4C)cc3)oc2c1C,·,7.9,12.6%,·
O=C(Nc1nc(-c2cccs2)cs1)c1ccc([N+](=O)[O-])o1,9.1%,2.8,-1.8%,35.5µM*
COc1cccc2[nH]c(C(=O)NCc3ccc4c(c3)CCN4C(=O)c3ccc(F)cc3)cc12,·,-68.2*,2.8%,·
COc1cc2c(cc1NC(=O)CN(C)Cc1ccc(OC)c(OC)c1)oc1ccccc12,5.2%,-6.9,0.8%,39.8µM*
O=C(c1cccs1)N1N=C(c2ccccc2)CC1c1ccc(O)cc1 (stereo unspecified),22.5%,?,-1.3%,28.2µM*
COc1ccc(Nc2nc(N)c(C(=O)c3ccc(OC)cc3)s2)cc1,6.5%,-17.4,0.9%,9.5%
Cc1ccc2nc(N3CCN(c4cccc(Cl)c4)CC3)c(-n3nc(C)cc3C)nc2c1,·,-19.0,8.1%,·
Cc1cn2c(=O)cc(COc3cccc(NC(=O)c4ccc(C(C)(C)C)cc4)c3)nc2s1,·,1.3,0.0%,·
CC(C)c1nnc(N2C(=O)c3oc4ccccc4c(=O)c3C2c2ccccc2F)s1 (stereo unspecified),·,-4.1,2.2%,·
SMILES,gsp ag,RXFP1 antagonist,RXFP1 agonist,gsp antagonist
O/N=C/c1cn(-c2ccccc2)nc1-c1cccnc1,5.2%[15.4 µM],-19.5,0.8%,-13.2%
Cc1ccc(CNC(=O)CN2C(=O)COc3ccccc32)cc1,·,3.6,2.4%,·
COc1ccc(CCNC(=O)CCCn2c(=O)c3ccccc3n(Cc3ccccc3C)c2=O)cc1OC,·,·,5.4%,·
COc1ccc(-c2cc3nc(C)c(CCC(=O)N4CCN(c5ccccc5F)CC4)c(C)n3n2)c(OC)c1,·,·,2.8%,·
CCOc1ccc(CNC(=O)c2ccc(-c3nc(CSc4ccc(C)cc4)c(C)o3)cc2)cc1,·,·,-0.7%,·
CCOc1cc(CNCCSc2nnnn2C)cc(Cl)c1OCc1ccc(Cl)cc1,·,-13.2,-1.4%,·
Cc1cc(C)c(O)c(-c2n[nH]c3c2C(c2cccc(O)c2)N(Cc2ccco2)C3=O)c1 (stereo unspecified),-19.4%,-80.5*,-1.8%,-19.5%
O=C(NNc1c2ccccc2nc2ccccc12)c1ccc(O)cc1,-30.3%,-8.0,-0.1%,35.5µM*
Cc1ccc(N(C(=O)c2snc(C(N)=O)c2N)C(C(=O)NCC2CCCO2)c2ccc(C)o2)c(C)c1 (stereo unspecified),0.6%[15.4 µM],-63.4*,2.3%,-19.9%
COc1ccc(NC(=O)COC(=O)Cc2c(F)cccc2Cl)cc1,?,-11.3,-0.4%,44.7µM*
COCCn1cc(-c2csc(N)n2)c2ccccc21,-31.6%,0.5,-0.6%,0.6%
Cc1cccc(N2CCN(C(=O)CCCSc3nc4ccccc4[nH]3)CC2)c1C,-2.8%,-28.7,2.1%,44.7µM*
CC(C)C[C@H](NC(=O)[C@H](Cc1ccccc1)NC(=O)c1cnccn1)B(O)O,·,8.9,·,·
O=C(Nc1ccc(S(=O)(=O)N2CCCCC2c2cccnc2)cc1)c1ccc(Br)cc1 (stereo unspecified),·,?,3.3%,·
O=C(Nc1ccc(C(=O)N2CCCC2)cc1)c1ccccc1F,13.8%,-3.6,0.1%,-2.9%
N#Cc1c(Cl)nsc1NC(=O)c1ccccc1,36.3%,-7.6,1.9%,31.6µM*
Cc1ccc(C)c(/C=C/C(=O)c2ccccc(=O)c2O)c1,-10.9%,?,-0.8%,-21.0%
Cc1csc2ncc(C(=O)NC(C)c3ccccc3)c(=O)n12 (stereo unspecified),17.8µM*,5.1,10.1%,-1.6%
O=[N+]([O-])c1ccc2nc(-c3ccncc3)[nH]c2c1,10µM*,0.3,26.8%,-2.6%
CN(CC(=O)NCc1ccc(F)cc1)S(=O)(=O)c1ccc2c(c1)n(C)c(=O)c(=O)n2C,53.0%,-6.5,6.2%,-17.4%
NNc1nc2c(Cl)ccc(Cl)c2s1,33.4%[15.4 µM],-22.8,-2.8%,28.2µM*
Cc1onc(-c2ccccc2)c1C(=O)Nc1cccc2nsnc12,35.5µM*,-4.4,?,20.8%
CN1N=C(C(N)=O)CCC1=O,·,-2.8,·,·
O=C(c1ccc(Oc2ccc([N+](=O)[O-])cc2Cl)cc1)N1CCCC1,-7.0%[15.4 µM],-38.5,-0.6%,11.2µM*
COc1ccc(C(=O)/C=C2/C(=O)Nc3ccccc32)cc1,?,-39.0,-3.7%,-6.1%
Cc1ccccc1NC(=O)c1cc2c(-c3ccccc3)nn(-c3ccccc3)c2s1,·,·,-3.0%,·
COc1ccc(-c2csc(NC(=O)CSc3n[nH]c(C)n3)n2)cc1,6.2%,-25.2,-0.4%,35.5µM*
Cc1nc2c(C(=O)NCCc3ccc(Cl)cc3)cnn2c(C)c1Cc1ccc(F)cc1,·,-61.4*,-1.1%,·
CCc1cccc(NC(=O)c2cccc3c2C(=O)N(CC2CCCO2)C3)c1 (stereo unspecified),9.8%,-6.5,1.3%,35.5µM*
